Experimental findings from PubChem BioAssay (NCI) are described below.

The panel holds about 83,000 compounds, 20% with a hit somewhere; the sample as a whole holds those more often.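 For each line, cells grew in 96-well plates with the test compound present at a single concentration for 48 hours.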 Active and inactive are the calls of the source. How the source made its calls: active means growth percent below 10; inactive means the rest.

In the first assay the test system is T-47D breast. As to the kind of experiment: NCI-60 one-dose screen, 48 h (100 = growth as untreated, 0 = no growth, -100 = all killed). Conditions: 10 µM.
Take `c1ccc(Sc2ccccc2)cc1`: the growth was 99.6% (inactive).

Consider `CCCCC(O)c1ccccc1` (stereo not drawn), for which the growth was 87.2% (inactive).

Turning to `C[N+](C)=c1ccc2nc3c(cc(Nc4ccccc4)c4ccccc43)oc-2c1`, the growth is 31.8% (inactive).

As to `CCc1nc(N)nc(N)c1-c1ccc(Cl)cc1`, the growth was 100% (inactive).

`FC(F)(F)c1ccc2c(c1)N(CCCN1CCN(C3CC3)CC1)c1ccccc1S2`: the growth is 87.8% (inactive).

Consider `N#CC(=Nc1cccc(F)c1)C1=C(O)c2ccccc2C1=O`, for which the growth is 83.2% (inactive).

`COC(=O)c1ccccc1N(C)C`: the growth is 93.5% (inactive).

Turning to `COc1ccc(C(=O)C(Br)C(Br)C(=O)O)cc1` (stereo not drawn), the growth was 106% (inactive).

Consider `COC1=CC(=O)c2nc(Cl)ccc2C1=O`, for which the growth was -38.7% (active).

On to `O=C(NCc1ccco1)Nc1c(Cl)cc(Cl)cc1Cl`, for which the growth was 88.6% (inactive).

Turning to `O=[N+]([O-])c1cccc(N=Nc2ccc(O)cc2O)c1`, the growth is 54% (inactive).

As for `CC[N+](C)(CC)CCO`, the growth is 93.4% (inactive).

In the case of `COc1cc(/C=C/C(=O)c2ccccc2)cc(OC)c1OC`, the growth is 91.4% (inactive).

With `N#Cc1c(N)sc(=S)c2c1CCCC2`, the growth is 95.7% (inactive).

In the case of `CNc1nc(NC)c2cn[nH]c2n1`, the growth is 101% (inactive).

For the compound `NCCC(=O)c1ccc(Cl)cc1`, the growth is 91.4% (inactive).

Take `C[C@]12CC[C@@H]3c4ccc(OCC(=O)O)cc4CC[C@H]3[C@@H]1CCC2=O`: the growth is 114% (inactive).

For `COc1ccc(NC(=O)CCl)cc1`, the growth was 62.7% (inactive).

As to `O=[N+]([O-])c1ccc(CO)cc1`, the growth is 88.3% (inactive).

For `NNc1ccccc1C(=O)O`, the growth is 107% (inactive).

For `c1ccc(Cc2ccccc2)cc1`, the growth was 93.4% (inactive).

`S=c1[nH]ccn1-c1ccccc1Cl`: the growth is 107% (inactive).

In the case of `COc1cc2cc(c1Cl)N(C)C(=O)C[C@H](OC(=O)[C@H](C)N(C)C(C)=O)[C@]1(C)O[C@H]1[C@H](C)[C@@H]1C[C@@](O)(NC(=O)O1)[C@H](OC)C=C/C=C(\C)C2`, the growth was 74.6% (inactive).

For `NC(=S)N/N=C/c1ccc(N)cc1`, the growth is 93.9% (inactive).

With `C/C(=N\NC(=O)c1ccccc1N)c1ccccc1O`, the growth was 25.2% (inactive).

Consider `O=C(O)c1ccccc1NCc1ccco1`, for which the growth is 103% (inactive).

Regarding `CC(=O)OC(OC(C)=O)C1CCCO1` (stereo not drawn), the growth is 101% (inactive).

Regarding `CC1(C)Nc2cccc3c(N=Nc4ccc(N=Nc5ccccc5)c5ccccc45)ccc(c23)N1`, the growth was 76.7% (inactive).

On to `CCCC1(c2ccccc2)NC(=O)NC1=O` (stereo not drawn), for which the growth is 106% (inactive).

Turning to `CC(=O)Nc1c(C)cc(C)cc1C`, the growth was 98.2% (inactive).

Consider `Cc1cc(/C=C/c2ccc3cc(N(C)C)ccc3[n+]2C)c(C)n1-c1ccccc1`, for which the growth is -47.3% (active).

As to `CCOc1ccccc1/C=N/Nc1nc2ccccc2o1`, the growth was 23.4% (inactive).

Regarding `C=CCc1cc(C(C)=O)cc(OC)c1O`, the growth was 118% (inactive).

In the case of `Cc1cc(C)c(CC(=O)O)c(C)c1`, the growth is 106% (inactive).

Turning to `C=CC[N+](C)(C)C`, the growth is 103% (inactive).

Regarding `CC(=O)OCC1CCCO1` (stereo not drawn), the growth was 93.1% (inactive).

Take `CN(C)CCN(Cc1ccccc1)c1ccccc1`: the growth is 95% (inactive).

Regarding `O=C(O)CSCSCC(=O)O`, the growth is 95.4% (inactive).

Consider `COc1cc2c(cc1O)CC[C@@H]1C2CC[C@@]2(C)C1CC[C@@H]2O` (stereo partly drawn), for which the growth is 31.1% (inactive).

The test system of the next assay is BT-549 breast. The description is as above. Conditions: 10 µM.
In the case of `c1ccc(Sc2ccccc2)cc1`, the growth is 100% (inactive).

`CCCCC(O)c1ccccc1` (stereo not drawn): the growth is 110% (inactive).

Turning to `C[N+](C)=c1ccc2nc3c(cc(Nc4ccccc4)c4ccccc43)oc-2c1`, the growth is 41.7% (inactive).

`CCc1nc(N)nc(N)c1-c1ccc(Cl)cc1`: the growth is 67.7% (inactive).

On to `FC(F)(F)c1ccc2c(c1)N(CCCN1CCN(C3CC3)CC1)c1ccccc1S2`, for which the growth was 61% (inactive).

In the case of `N#CC(=Nc1cccc(F)c1)C1=C(O)c2ccccc2C1=O`, the growth was 89.2% (inactive).

For `COC(=O)c1ccccc1N(C)C`, the growth was 103% (inactive).

As for `COc1ccc(C(=O)C(Br)C(Br)C(=O)O)cc1` (stereo not drawn), the growth is 99.5% (inactive).

On to `COC1=CC(=O)c2nc(Cl)ccc2C1=O`, for which the growth is 106% (inactive).

Turning to `O=C(NCc1ccco1)Nc1c(Cl)cc(Cl)cc1Cl`, the growth was 96.1% (inactive).

As for `O=[N+]([O-])c1cccc(N=Nc2ccc(O)cc2O)c1`, the growth is 49.8% (inactive).

On to `CC[N+](C)(CC)CCO`, for which the growth is 99.9% (inactive).

On to `COc1cc(/C=C/C(=O)c2ccccc2)cc(OC)c1OC`, for which the growth is 72% (inactive).

For the compound `N#Cc1c(N)sc(=S)c2c1CCCC2`, the growth was 98.5% (inactive).

Take `CNc1nc(NC)c2cn[nH]c2n1`: the growth is 103% (inactive).

Turning to `NCCC(=O)c1ccc(Cl)cc1`, the growth was 109% (inactive).

As to `C[C@]12CC[C@@H]3c4ccc(OCC(=O)O)cc4CC[C@H]3[C@@H]1CCC2=O`, the growth was 102% (inactive).

In the case of `COc1ccc(NC(=O)CCl)cc1`, the growth is 66.3% (inactive).

Take `O=[N+]([O-])c1ccc(CO)cc1`: the growth was 105% (inactive).

As to `NNc1ccccc1C(=O)O`, the growth is 103% (inactive).

Consider `c1ccc(Cc2ccccc2)cc1`, for which the growth is 123% (inactive).

On to `S=c1[nH]ccn1-c1ccccc1Cl`, for which the growth was 117% (inactive).

Take `COc1cc2cc(c1Cl)N(C)C(=O)C[C@H](OC(=O)[C@H](C)N(C)C(C)=O)[C@]1(C)O[C@H]1[C@H](C)[C@@H]1C[C@@](O)(NC(=O)O1)[C@H](OC)C=C/C=C(\C)C2`: the growth is -21% (active).

With `NC(=S)N/N=C/c1ccc(N)cc1`, the growth was 96.3% (inactive).

In the case of `C/C(=N\NC(=O)c1ccccc1N)c1ccccc1O`, the growth is 72.2% (inactive).

Consider `O=C(O)c1ccccc1NCc1ccco1`, for which the growth was 101% (inactive).

With `CC(=O)OC(OC(C)=O)C1CCCO1` (stereo not drawn), the growth is 95.8% (inactive).

For the compound `CC1(C)Nc2cccc3c(N=Nc4ccc(N=Nc5ccccc5)c5ccccc45)ccc(c23)N1`, the growth is 124% (inactive).

On to `CCCC1(c2ccccc2)NC(=O)NC1=O` (stereo not drawn), for which the growth was 106% (inactive).

Consider `CC(=O)Nc1c(C)cc(C)cc1C`, for which the growth is 105% (inactive).

On to `Cc1cc(/C=C/c2ccc3cc(N(C)C)ccc3[n+]2C)c(C)n1-c1ccccc1`, for which the growth was -52.2% (active).

Turning to `CCOc1ccccc1/C=N/Nc1nc2ccccc2o1`, the growth is 98.3% (inactive).

Turning to `C=CCc1cc(C(C)=O)cc(OC)c1O`, the growth is 97.2% (inactive).

For `Cc1cc(C)c(CC(=O)O)c(C)c1`, the growth is 104% (inactive).

`C=CC[N+](C)(C)C`: the growth was 114% (inactive).

Regarding `CC(=O)OCC1CCCO1` (stereo not drawn), the growth is 107% (inactive).

Consider `CN(C)CCN(Cc1ccccc1)c1ccccc1`, for which the growth is 119% (inactive).

As to `O=C(O)CSCSCC(=O)O`, the growth was 101% (inactive).

`COc1cc2c(cc1O)CC[C@@H]1C2CC[C@@]2(C)C1CC[C@@H]2O` (stereo partly drawn): the growth is 23.4% (inactive).
